Measured values published in PubChem BioAssay AID489008 (National Center for Advancing Translational Sciences (NCATS), 2010).
Inconclusive results are not listed. Active and inactive are the calls of the source. Calls come from the whole dose curve; as a rule, active = well fitted inhibition curve with a large enough effect; inconclusive = small, poorly fitted or top-dose-only effect; inactive = flat fitted curve, though single readings scatter.

These molecules were tested against Ferritin light chain (Equus caballus) (UniProt P02791) (assay: Confirmation Assay for Identification of Novel General Anesthetics). Conditions: apoferritin 1-aminoanthracene fluorescence displacement.
Sequence of Ferritin light chain (Equus caballus) (P02791 2-175 limits assumed): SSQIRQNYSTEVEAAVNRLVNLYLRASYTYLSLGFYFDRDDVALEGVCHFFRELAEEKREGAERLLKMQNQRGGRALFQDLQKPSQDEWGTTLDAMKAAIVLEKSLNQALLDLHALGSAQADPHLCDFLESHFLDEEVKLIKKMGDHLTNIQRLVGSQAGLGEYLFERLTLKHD
Outline: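 Horse apoferritin (10 uM) pre-loaded with 1-AMA (50% saturated, PBS) exposed to compounds 10 min at room temperature; loss of 1-AMA fluorescence (380/535 nm) scaled between free and bound ligand, curves fitted with Hill equation.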
Note: nearly all actives have a fitted effect of over 40% in size.
Potency is the fitted concentration of half-maximal effect.

Potency, active:
Cc1ccc(NC(C)c2cc(Cl)ccc2O)cc1 (stereo not drawn) 17.8 µM
N#CCc1ccc(Oc2ncc(C(F)(F)F)cc2Cl)cc1 17.8 µM
Nc1ccc(Nc2ccccc2)c(Cl)c1 12.6 µM
Cc1ccc(NC2CCCN(C(=O)c3cccs3)C2)cc1C (stereo not drawn) 15.8 µM
COc1ccc(OCCC(=O)NCC23CC4CC(CC(C4)C2)C3)cc1 6.31 µM
Cc1ccc(Cl)cc1NC(=O)C1COc2ccccc2O1 (stereo not drawn) 20 µM
CCCCSC(=O)Nc1ccccc1 7.08 µM
O=C(CN1N=C(c2ccccc2)CCC1=O)NCc1cccs1 17.8 µM
CCNc1nc(C23CC4CC(CC(C4)C2)C3)cs1 7.94 µM
O=C(Cc1cccc2ccccc12)N1CCCc2ccccc21 17.8 µM
O=C(COC(=O)C1=COCCO1)NC1CCCCCCC1 12.6 µM
CC(NC(=O)COC(=O)C1=COCCO1)C12CC3CC(CC(C3)C1)C2 (stereo not drawn) 14.1 µM
O=C1c2ccsc2SCCN1Cc1cccc(Cl)c1 15.8 µM
O=C(NC1CCCCCCC1)c1cc(COc2ccc3ncccc3c2)on1 12.6 µM
Nc1nc(C23CC4CC(CC(C4)C2)C3)cs1 7.94 µM
C/C(=N\O)C(C)(C)Nc1ccc(Br)cc1 8.91 µM
O=C(CSc1ccccn1)C12CC3CC(CC(C3)C1)C2 6.31 µM
Cc1ccc(NCc2cccnc2)c(Br)c1 8.91 µM
Cc1ccc(CNC(=O)CN2N=C(c3ccccc3)CCC2=O)cc1 5.19 µM
N#Cc1ccc(NC(=O)COC(=O)CNC(=O)C2CCCCC2)cc1 15.8 µM
Cc1ccc(NC(=O)N2CCCCCC2)cc1 12.6 µM
Cc1ccccc1Nc1cccc2nonc12 20 µM
Nc1nc(Cl)cc(NCCc2ccc(O)cc2)n1 14.1 µM
CCc1ccc(NC(=O)C2(C)Cc3ccccc3C(=O)O2)cc1 (stereo not drawn) 31.6 µM
Cc1cccc(Nc2nc(Cl)ncc2F)c1C 28.2 µM
Clc1ccc(CNc2ccccn2)cc1 15.8 µM
N#CC(Nc1ccccc1)c1ccccc1OCc1ccccc1 (stereo not drawn) 35.5 µM
O=C(O)Cc1csc(Nc2cccc(Cl)c2)n1 12.6 µM
Cc1ccc(CC(=O)OCC(=O)NC2CCCC(C)C2C)cc1C (stereo not drawn) 28.2 µM
CC1Cc2ccccc2N1C(=O)CSC1=NCCS1 (stereo not drawn) 10 µM
O=c1sc2ccccc2c(=O)n1Cc1ccccc1F 8.91 µM
Nc1nc(-c2cc(Cl)cc(Cl)c2OC(F)F)cs1 8.91 µM
Cc1cccc(C(=O)N2CCCCCC2)c1 22.4 µM
Cc1ccc(OCc2cc(C(=O)NC3CCc4ccccc43)no2)cn1 (stereo not drawn) 17.8 µM
CC1CCCCC1NC(=O)COC(=O)COc1ccccc1Cl (stereo not drawn) 17.8 µM
COc1cccc(CNc2ccc(C)c(Cl)c2)c1 11.2 µM
O=C(NC1CCCCC1)N1CCCCCCC1 14.1 µM
COc1ccccc1OCC(=O)N1CCCCCCC1 12.6 µM
